This passage reports INHIBITION results from ChEMBL document CHEMBL4513216, “Probing the Open Global Health Chemical Diversity Library for Multistage-Active Starting Points for Next-Generation Antimalarials” (ACS Infect Dis, 2020).

Screen size: about 69,000 compounds; about 8,600 (12%) showed an effect of 50% or more. This is one part of a sample in which strong results are shown more often than they occur.

The subject of the assay is Plasmodium berghei. The assay can be described thus: Screen against P. berghei liver stage (PbLuc), transformed with Luciferase, at 10uM. Type of assay: functional, HepG2. The settings on record: tested at 10 uM.
For the molecule `CC(C)(C)[S+]([O-])CCNC(=O)c1csc(NC2CC2)n1` (stereo not given), the INHIBITION was -12.1%.
Then `CCn1cc(CN2CCC(c3[nH]ncc3S(C)(=O)=O)C2)cn1` (stereo not given), with 41.2%; and `Cc1cnn(CC2CN(Cc3nc4cccnc4[nH]3)CCO2)c1` (stereo not given), with 45.1%.
As for `CCCn1cc(C(=O)N2CCOC(c3nc(-c4cccs4)no3)C2)cn1` (stereo not given), the figure is 48.6%.
As to `Cc1ccc(CN2CC[C@H]3C[C@@H](c4nc(C5CC5)cs4)O[C@@H]3C2)o1`, the INHIBITION came to 63.5%.
Then `O=C(NCC1CCCCC1)N1C[C@@H]2C[C@H](C(=O)N3CCCC3)[C@H](C1)O2`, with 48.2%; and `Cn1cc(CN2C[C@@H]3COC[C@H](C(=O)Nc4cccnc4)[C@@H]3C2)cn1`, with 0.542%; and `CNc1nc(CNC(=O)Nc2ccccc2SC)cs1`, with 6.14%.
In the case of `CNCC(=O)Nc1ccc(-c2cnc(NCCS(C)(=O)=O)nc2)cc1`, the INHIBITION is 54.5%.
Then `COc1ccc(CN(C)Cc2ccnc(C3CCCO3)n2)cc1` (stereo not given), with 21.95%; and `CCc1nnc(CN2CCCC(c3cc(C(N)=O)[nH]n3)C2)o1` (stereo not given), with 4.71%; and `CCN(CC)Cc1ccc(C(=O)NC2CCc3cc(F)ccc32)o1` (stereo not given), with 9.91%.
Then `COCCN(Cc1sccc1C)C(=O)c1c(O)cccc1F`, with -15.6%.
Then `Cc1noc(C)c1CN1CCC2(CC1)NC(=O)CC2c1ccccc1` (stereo not given), with 65.7%; and `CCc1n[nH]c(=O)c(C(=O)N2CCSCC2)c1CC`, with 39.3%.
With `COc1ccccc1OCCc1cc(C2CCNC2)n[nH]1` (stereo not given), the INHIBITION was 41.2%.
Then `CS(=O)(=O)NC[C@@H]1OC[C@H]2CN(Cc3ccsc3)CC[C@H]21`, with -4.32%; and `Clc1ccc(-c2nnc(CNCCn3cccn3)o2)c(Cl)c1`, with -38.2%; and `Cc1cccc(C)c1OCC(=O)NC(C)c1nnc2n1CCC2` (stereo not given), with -29.2%.
As for `CCc1ncncc1C(=O)N1CCN(Cc2ccco2)CC1`, the figure is 50.4%; as for `CNC(=O)CN1CCCC(Cc2ccccc2OC)C1` (stereo not given), 59%.
Then `Cc1nc(CN2CCCC(CCc3ccc(F)cc3F)C2)c[nH]1` (stereo not given), with 33.5%.
Consider `O=C(CC1CC1)N[C@@H]1CN(C(=O)c2ccoc2)C[C@@H]2CCCO[C@@H]21`, for which the INHIBITION amounted to 71.1%.
As for `COc1ccc(-n2ccc(C(=O)NCCN3CCC(C)CC3)n2)cc1`, the INHIBITION is on record as 38.8%.
As for `c1cc(-c2ccc3nc(C4CCN(CC5CC5)CC4)nn3c2)ccn1`, the figure is 47.9%; as for `N#Cc1cccc(NC(=O)N(CC(F)F)C2CC2)c1`, 24.3%; as for `Cc1nn(C)c(N2CCOCC2)c1CNC1COc2ccccc2C1` (stereo not given), 5.03%.
As for `CSCCN1C(=O)CC(C)(c2ccc(Br)cc2)C1=O` (stereo not given), the INHIBITION is 42.1%.
Consider `Cc1ncc(S(=O)(=O)N(CC(C)C)c2cccc(O)c2)s1`, for which the INHIBITION is 61%.
Then `Cc1ccc(CN2CCCC23CCN(S(=O)(=O)c2ccccc2)C3)o1` (stereo not given), with 34.7%; and `CCCN(C(=O)c1cnccn1)c1nc2c(s1)CCc1c-2cnn1C`, with 29.2%; and `CSc1ccc(CN(C(=O)c2cc(C)[nH]c(=O)c2)C2CC2)cc1`, with 50.8%.
Then `CC(C)NC(=O)NCc1nnc2n1C(C(=O)N(C)C)CC2` (stereo not given), with 9.32%.
As for `CCCn1nc2c(cc1=O)CN(Cc1c(C)noc1C)CC2`, the figure is 2.69%; as for `Cc1ccc(CN(CCCn2ccnc2)Cc2cccs2)s1`, 82.1%; as for `Cc1cc(C(=O)NCc2cccnc2N(C)C)c(C)o1`, 26.3%.
As to `CC(C)NC(=O)[C@@H]1C[C@H](N)CN1C(=O)C1(c2ccc(Cl)cc2)CCC1`, the INHIBITION is listed as 41.5%.
As for `CC1CN(C)CCN1C(=O)c1ccn(-c2ccccc2Cl)n1` (stereo not given), the figure is -25.6%.
As to `CCC(=O)Nc1cc(Br)cnc1OCC(F)(F)F`, the INHIBITION amounted to 67.1%.
Then `CCC(=O)N1CCC(c2nc(C)ncc2-c2ccncc2)CC1`, with 19.2%.
Then `CC(C)C(=O)NS(=O)(=O)c1ccc(C#N)cc1C(F)(F)F`, with -4.94%.
Then `CC(=O)N1N=C(c2cccs2)OC1C(=O)NCCc1cccc(Cl)c1` (stereo not given), with 25.3%; and `O=C1NC(c2cnc(C3CCC3)s2)Nc2ccccc21` (stereo not given), with -90.1%; and `Cc1nc(CN2CCC3(CC2)C(=O)N(C)CCN3C)cs1`, with 31.5%.
In the case of `O=C(NCC1CC1)C1=NOC2(CCN(Cc3ccsc3)C2)C1` (stereo not given), the INHIBITION is 38.5%.
Then `CO[C@H]1CCN(Cc2cccc(C)n2)[C@@H]2CN(Cc3cccnc3)C[C@H]12`, with 30.1%; and `CCn1cnnc1C1CCN(C(=O)c2c(C)oc(C)c2C)CC1`, with 46.7%.
Then `CCCc1nc(C(=O)N2CCCn3nc(CCC(=O)O)cc3C2)cs1`, with -9.86%.
As for `c1csc(CN2CCO[C@H]3[C@H](OCCN4CCCC4)CC[C@@H]32)n1`, the figure is 16.8%; as for `CCN1CCN(c2ccccc2NC(=O)NCc2ccon2)CC1`, 50.4%; as for `O=C1NCCN1CCNc1cc(-c2ccncc2)nc2ccnn12`, -4.91%.
Turning to `FC(F)(F)c1nc(NC2CCCCC2)c2ccccc2n1`, the INHIBITION turned out to be 88.4%.
As for `CN(Cc1ccc(O)cc1)C(=O)NCc1nnc2n1CCCCC2`, the figure is -9.76%.
On to `O=C(NCc1ccc(Cl)cc1)N1CCN(CC(O)C2CC2)CC1` (stereo not given), for which the INHIBITION came out at 25.9%.
Then `Cc1cc(CN2CC[C@H]3C[C@@H](C)O[C@@H]3C2)no1`, with 50.9%; and `CCn1ncc2c1CN(C(=O)c1cc(C)oc1C)CC2COC` (stereo not given), with -12.1%.
As for `CN(Cc1ccc(N(C)C)cc1)C(=O)c1cc2c([nH]c1=O)CCCC2=O`, the figure is -42.975%.
Then `Cc1nn(-c2ccccc2)c(C)c1-c1ccnc(N2CCCNCC2)n1`, with 85.8%.
Regarding `Cc1nnc(NC(=O)CN(C)C2CCCN(c3cccnn3)C2)s1` (stereo not given), the INHIBITION was determined as 12.7%.
Then `CN(C)c1cc(C(F)(F)F)cc(-c2ccc(C(=O)O)cc2)n1`, with 26.9%.
